# Values joined by “and” are separate entries in the source; they are usually repeats but may differ in a detail not shown here. Equal entries are not always repeated. In all, about 73,000 compounds went through this assay and about 1,800 (2.5%) were called active. Not shown: some 13% with an inconclusive outcome. The entries come from a sample that favours actives as a whole. A number with no mark means an inactive call. Calls follow the shape of the dose curve; as a rule, active = well fitted activation curve with a large enough effect; inconclusive = small, poorly fitted or top-dose-only effect; inactive = no such curve, though single readings can be large or run the other way.
# Experiment: qHTS Assay for Agonists of the Thyroid Stimulating Hormone Receptor: Activators of Intracellular cAMP Concentrations in Parental HEK 293; also: nearly all actives have a fitted effect of over 55% in size; as to activation: % of control where 0% means no effect
# Conditions: parental HEK293 CNG cAMP sensor, membrane potential fluorescence; series mostly up to 57.1 µM; activation: at the top concentration
# How it was run: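 Parental HEK 293 cells stably expressing a modified CNG channel (no TSHR) report cAMP rise as membrane depolarization. Membrane potential dye with 100 uM RO 20-1724 was loaded for 60 min at room temperature, then compound added for 30 min; fluorescence read at 590 nm.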
# Potency is read from the fitted curve at half-maximal effect.
SMILES,activation,Potency
Cc1cc(OCC(=O)O)c(Cl)cc1Cl,18.1% [at 11.4 µM],
CCOc1cc(/C=N/O)cc(Br)c1OC,15% [at 11.4 µM],
C#CCC(C(=O)OC)(C(=O)OC)C(C[N+](=O)[O-])c1ccccc1 (centres undefined),-0.955% [at 11.4 µM],
O=C(Nc1ccccc1N1CCN(C(=O)c2ccccc2)CC1)c1ccc2c(c1)OCO2,6.57%,
Cc1cc(C)cc(C#CC2C=CC(Oc3ccc(C4CCCC4)cc3)C(CO)O2)c1 (centres undefined),16.7% [at 11.4 µM],
C(=C\c1ccccc1)/CSc1nnc(-c2cccnc2)n1Cc1ccco1,,15.8 µM (active)
CC(C)(C)c1cc(CN2CCN(CCC#N)CC2)cc(C(C)(C)C)c1O,,7.94 µM (active)
Cc1ccc(S(=O)(=O)N2CC(=O)Nc3ccccc32)cc1C,-6.15% [at 11.4 µM],
O=C1[C@H]2[C@H]3[C@H](O)[C@H](O)C/C(=N/OCc4ccccc4)[C@H]3CC[C@@H]2C(=O)N1Cc1ccccc1,-2.25% [at 11.4 µM],
CC12CCC(C(=O)N3CCN(c4ncccn4)CC3)(c3nc4ccccc4nc31)C2(C)C (centres undefined),12.7%,
CCOc1ccc2c(c1)cc(CN(C(=O)CC)C1CCCCC1)c1nnnn12,,20 µM (active)
CCCCOc1ccc(-c2nnc(-c3ccco3)o2)cc1,,20 µM (active)
Cc1cccc(OCc2nnc(SCc3nc4cc(C(F)(F)F)ccc4c(=O)[nH]3)o2)c1,2.42%,
Cn1c(CNc2nc(-c3ccccc3)cs2)nnc1SCC(=O)c1ccccc1,5.27%,
O=C(NCc1ccccc1)[C@H]1C[C@@H]1[C@H](NP(=O)(c1ccccc1)c1ccccc1)c1ccccc1,21.5%,
N#CC1=C(SCc2ccccc2)NC(=O)C(C#N)C12CCCC2 (centres undefined),,31.6 µM (active)
COc1ccc(N2CCN(C3CC(=O)N(c4ccc5c(c4)OCCO5)C3=O)CC2)cc1 (centres undefined),-2.22%,
CN(Cc1ccco1)c1ncncc1-c1ccoc1,11.1%,
NC(=O)CSC1=Nc2ccccc2C2=NC(CCC(=O)NCc3ccc(F)cc3)C(=O)N12 (centres undefined),1.88%,
Cc1cc(C)nc(N2CCN(c3ncnc4c3oc3ccccc34)CC2)n1,8.26%,
COc1cc(Cl)c(C)cc1NC(=O)CSc1nnc(-c2cccnc2)n1Cc1ccco1,5.62%,
Cc1ccc(N(CC(O)CN2CCCC2)S(=O)(=O)c2ccccc2)cc1 (centres undefined),9.44% [at 11.4 µM],
COc1cccc(Cn2c(=O)c(-c3ccccc3)nc3cnc(OC)nc32)c1,6.48%,
Cc1ccccc1C(=O)O,5.98%,

SMILES,activation,Potency
CCCCCCCCCCCC(=O)O[C@H](CC(=O)O)C[N+](C)(C)C,10.1%,
COc1ccc(CC(=O)Nc2c3c(nn2-c2cccc(Cl)c2)CS(=O)C3)cc1 (centres undefined),26.7%,
COc1ccccc1-c1cc(NCc2cccs2)ncn1,,31.6 µM (active)
COc1ccc(C(=O)N2CCC3(CCCN(C(c4ccccc4)c4ccccc4)C3)CC2)cc1,20.6%,
COCCNc1nc(-n2nc(C)cc2C)nc2sc3c(c12)CCCC3,,15.8 µM (active)
COCCCNC(=O)CSc1nc2ccc(N3CCOCC3)cc2c(=O)n1CCc1ccccc1,3.65%,
Cc1cccc2cc(CN(Cc3cccs3)C(c3nnnn3C3CCCC3)C(C)C)c(=O)[nH]c12 (centres undefined),20.4%,
CCCC(=O)N1c2ccc(-c3csc(N)n3)cc2CC1C (centres undefined),-11.7%,
CC(=O)c1cnc(Nc2nc(C)c3cc(C)ccc3n2)nc1C,-1.78%,
CCOc1ccccc1C(=O)NCc1ccco1,22.2%,
CCC(=O)Nc1ccccc1N1CCN(S(C)(=O)=O)CC1,13%,
CC(C)(C)n1nc2c(c1NC(=O)c1ccc(S(=O)(=O)N3CCCC3)cc1)CS(=O)C2 (centres undefined),9.47%,
Fc1ccc(Cn2nnnc2C(c2cccs2)N2CCCCCC2)cc1 (centres undefined),,31.6 µM (active)
Nc1nonc1-c1nc2ccccc2n1Cc1ccc(F)cc1,,20 µM (active)
COc1ccc(CCN(Cc2cc3cccc(C)c3[nH]c2=O)C(=O)N2CCCC2)cc1OC,4.44%,
CCOC(=O)C1CCCN(C(=O)C2CCN(c3nnc(-n4cccc4)s3)CC2)C1 (centres undefined),12.6%,
Cc1ccc(C(=O)N2CCN(C3CCCCC3)CC2)s1,-11.9%,
CCOC(=O)N1CCN(C(=O)C2CCN(c3ncnc4c3sc3cccc(F)c34)CC2)CC1,22.3%,
CCOC(=O)c1nnn(-c2nc(OC)nc(N(C)C)n2)c1-c1ccccc1,19.1%,
Cc1ccc(-c2nnn(CC(=O)N(CCO)C(C(=O)NC(C)(C)C)c3ccncc3)n2)cc1 (centres undefined),9.77%,
CC(C)CN1CCc2nc(-c3ccccc3)c3c(c2C1)COC(C)C3 (centres undefined),-2.08% [at 11.4 µM],
O=C1CSC(c2cccc(F)c2)N1c1ccccc1F (centres undefined),4.72%,
O=C(CNC(=O)c1ccc(Cl)cc1Cl)NCC(=O)Nc1ccccc1N1CCOCC1,2.72%,
CC(C)CC1(C(=O)NCc2ccccn2)C=CCN1C(=O)c1ccccc1 (centres undefined),,25.1 µM (active)

SMILES,activation,Potency
CCCc1nc2ccccc2c(=O)n1NC(=O)c1c(O)c2ccccc2[nH]c1=O,-13.5%,
COc1ccc2[nH]c(=O)c(CN(Cc3nnnn3CCc3ccccc3)CC3CCCO3)cc2c1 (centres undefined),11.3%,
CCC(c1nnnn1C1CCCC1)N(Cc1cccs1)Cc1cc2cccc(C)c2[nH]c1=O (centres undefined),24.4%,
O=C(Nc1ccc(Oc2ccccc2)cc1)c1ccco1,9.26%,
COC(=O)C1=C(C)N(Cc2ccccc2)C2=C3C(=O)N(c4ccccc4)C(=O)C3[C@@](O)(C(=O)OC)C(=O)N2C1c1ccccc1 (some centres undefined),9.18% [at 11.4 µM] and 2.67% [at 11.4 µM],
CC(C)CO,35.2%,
O=C(c1cc(C(F)(F)F)cc(C(F)(F)F)c1)N1CCC2(CCCN(Cc3ccncc3)C2)CC1,20.6%,
O=C(c1ccc([N+](=O)[O-])cc1)[C@@H](Br)[C@@H](Br)c1ccnc2ccccc12,8.13% [at 11.4 µM],
CC1CCN(Cc2nc3c(c(=O)n(C)c(=O)n3C)n2CCc2ccccc2)CC1,,5.01 µM (active)
CCCCn1c(SCC(=O)NCC2CCCO2)nc2ccc(N3CCOCC3)cc2c1=O (centres undefined),2.7%,
CCOC(=O)CCC(=O)OCC(=O)NC(C)C1CC2CCC1C2 (centres undefined),5.54%,
COc1cccc(Cn2c(=O)c(-c3cc(F)cc(F)c3)nc3cnc(OC)nc32)c1,15.7%,
COc1ccccc1Oc1ccc(S(=O)(=O)Nc2cccnc2)cc1,19.7%,
COc1ccc(-c2nnc(SCC(=O)c3ccco3)n2-c2ccccc2)cc1,11.6%,
COC(=O)[C@@H]1CC[C@H](C)[C@@H](c2ccc(C)cc2)N1C(=O)c1ccc(/C=N\OC[C@@H](O)COCc2ccco2)cc1,44.4% [at 11.4 µM],
Cc1ccc2nc(S(=O)(=O)O)[nH]c2c1,0.944%,
CN(Cc1ccco1)c1cc(-c2ccccc2C(F)(F)F)ncn1,22.4%,
C=CCOc1ccc(/C=N/n2cncn2)cc1OC,-4.54%,
CCc1ccc(NC(=O)CSc2nc3ccccc3c(=O)n2CCN2CCOCC2)cc1,,31.6 µM (active)
COC(=O)c1oc2ccc(Br)cc2c1NC(C)=O,10.9%,
Cc1ccc(C(C(=O)NC2CCCCC2)N(C(=O)c2csnn2)C2CC2)o1 (centres undefined),17.2%,
CC[C@@H]1Cc2cc(O)ccc2C2=C1c1ccc(O)cc1C[C@H]2CC,,6.31 µM (active)
O=C(CSC1=Nc2ccccc2C2=NC(c3ccccc3)C(=O)N12)NCC1CCCO1 (centres undefined),-0.0353%,
COc1ccccc1CN1CC2(CCN(S(=O)(=O)c3ccccc3)CC2)C1,7.71%,

SMILES,activation,Potency
COC(=O)[C@@]1(Cc2ccccc2)[C@H]2c3cc(C(=O)N4CCCC4)n(Cc4ccc(C)o4)c3C[C@H]2CN1C(=O)c1ccccc1,,1.58 µM (active)
O=C(NCc1ccco1)c1cc(-c2cccnc2)nc2ccc(Cl)cc12,,31.6 µM (active)
O=C(CSc1nnc(-c2cccnc2)n1Cc1ccco1)c1ccc(Cl)cc1,19.9%,
CCOc1ccc(Nc2oc(Cc3ccccc3)nc2C#N)cc1,6.65%,
Cc1ccccc1-c1nc(N(C)Cc2ccco2)c2ccccc2n1,,25.1 µM (active)
CCC(=O)Oc1cccc(C(=O)Nc2ccc(-c3nnc(-c4ccco4)o3)cc2)c1,1.31%,
C[C@@H]1/C=C\CC(=O)OC[C@H]2O[C@@H](C=C[C@@H]2O)[C@H](C)/C=C\CC(=O)OC[C@H]2O[C@H]1C=C[C@@H]2O,-6.65% [at 11.4 µM],
COc1ccc(CNc2ncncc2-c2ccccc2OC)c(OC)c1,,25.1 µM (active)
CCc1c(C)sc(NC(=O)OC)c1C(=O)N1CCOCC1,-1.6%,
COCCNC(=O)C(c1ccc(C)o1)N(Cc1cccs1)C(=O)c1snc(C(N)=O)c1N (centres undefined),-0.52%,
Cc1ccc(C(=O)CSc2nnc(Cn3nnc4ccccc43)n2C)cc1,1.67%,
CC(C)C(NC(=O)OCc1ccccc1)C(=O)OCC(=O)N1C(C)CCCC1C (centres undefined),4.71%,
Cc1ccc(NC(=O)c2cccc(N(C)C)c2)cc1NC(=O)c1ccc(O)cc1,0.64%,
NS(=O)(=O)c1cc(C(=O)O)c(Cl)c([N+](=O)[O-])c1Cl,-3.67% [at 11.4 µM],
CCOC(=O)CSc1nnc(-c2cccc(Br)c2)o1,14.3%,
O=C(c1cccc(F)c1)N1CCC2(CCCN(Cc3ccncc3)C2)CC1,24.7%,
CC(=O)Nc1ccc(N2CCOCC2)c(C(=O)Nc2cccc(C)c2)c1,-0.0802%,
Oc1c(Cl)cc(Cl)c(Cl)c1Cc1c(O)c(Cl)cc(Cl)c1Cl,,10 µM (active)
Fc1ccc(-c2nnc(CSc3nnc(-c4ccc5c(c4)OCO5)o3)o2)cc1,,25.1 µM (active)
CCOC(=O)c1ccc(N2C(=O)CC(N3CCC(C(=O)OCC)CC3)C2=O)cc1 (centres undefined),-3.39%,
COC(=O)[C@@]1(Cc2ccc(F)cc2)[C@H]2c3cc(C(=O)N4CCCC4)n(Cc4ccc(OC(F)(F)F)cc4)c3C[C@H]2CN1C(=O)c1ccccc1,,1.58 µM (active)
N#Cc1nc(-c2ccc(OCc3ccccc3)cc2)oc1NCCCN1CCOCC1,-0.986%,
